Our source for the inhibition values is PubChem BioAssay AID652197 (Broad Institute, 2013).

Values joined by “and” are separate entries in the source; they are usually repeats but may differ in a detail not shown here. Identical values can stand only once. In all, about 340,000 compounds went through this assay and about 500 (0.15%) were called active. This is one part of a sample in which actives are shown more often than they occur.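 The calls were made as follows: active = mean replicate inhibition of at least 30%, or all replicates individually reaching that 30% level; inactive = mean below 30% and not every replicate reaching it.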

The target in the assay is Endoplasmic reticulum aminopeptidase 1 (Homo sapiens) (UniProt Q9NZ08). Nature of the assay: inhibition of ERAP1 peptide trimming enzyme – biochemical, single point, plate reader, primary screen (AID 652197).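 Also: 0% = neutral control wells and 100% = L-leucinethiol positive control wells.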 As to conditions: recombinant ERAP1, Leu-AMC fluorescence, 60 min; at 10.7 µM; hits give high values.
Endoplasmic reticulum aminopeptidase 1 (Homo sapiens), sequence (Q9NZ08 whole entry, looked up): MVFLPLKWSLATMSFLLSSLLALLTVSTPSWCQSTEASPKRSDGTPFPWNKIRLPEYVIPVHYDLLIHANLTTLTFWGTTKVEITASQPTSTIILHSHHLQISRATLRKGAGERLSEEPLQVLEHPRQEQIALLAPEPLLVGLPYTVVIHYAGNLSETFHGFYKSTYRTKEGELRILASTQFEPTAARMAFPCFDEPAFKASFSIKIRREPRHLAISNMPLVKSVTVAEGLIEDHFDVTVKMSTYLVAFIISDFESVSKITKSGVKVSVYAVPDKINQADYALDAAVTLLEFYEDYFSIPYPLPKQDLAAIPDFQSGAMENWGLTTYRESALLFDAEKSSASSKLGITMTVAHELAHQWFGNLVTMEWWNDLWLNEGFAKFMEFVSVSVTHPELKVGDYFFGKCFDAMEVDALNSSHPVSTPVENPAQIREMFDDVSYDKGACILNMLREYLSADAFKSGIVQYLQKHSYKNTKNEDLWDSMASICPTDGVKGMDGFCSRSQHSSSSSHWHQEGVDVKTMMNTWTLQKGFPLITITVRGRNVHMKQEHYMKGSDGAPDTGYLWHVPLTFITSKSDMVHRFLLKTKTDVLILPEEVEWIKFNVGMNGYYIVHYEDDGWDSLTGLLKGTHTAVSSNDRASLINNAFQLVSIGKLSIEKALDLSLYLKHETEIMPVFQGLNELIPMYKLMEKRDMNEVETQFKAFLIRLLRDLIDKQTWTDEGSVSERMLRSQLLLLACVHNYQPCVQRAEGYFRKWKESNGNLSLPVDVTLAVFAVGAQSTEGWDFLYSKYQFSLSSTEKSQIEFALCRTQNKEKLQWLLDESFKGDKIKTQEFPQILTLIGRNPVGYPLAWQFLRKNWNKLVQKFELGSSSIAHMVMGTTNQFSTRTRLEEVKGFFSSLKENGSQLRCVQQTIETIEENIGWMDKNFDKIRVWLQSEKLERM
Regarding `C[C@@H]1CCCCO[C@H](CN(C)C)[C@@H](C)CN([C@H](C)CO)C(=O)c2cc(N(C)C)ccc2O1`, the inhibition is -1.68% (inactive).
Regarding `CN(C)C(=O)C[C@H]1C[C@H]2c3cc(NC(=O)Nc4ccc(C(F)(F)F)cc4)ccc3O[C@H]2[C@@H](CO)O1`, the inhibition is -0.814% (inactive).
Next, `Cc1ccccc1S(=O)(=O)N1[C@H](C#N)[C@H](c2ccccc2)[C@@H]1CO`: 1.23% (inactive); `C[C@@H]1CN([C@@H](C)CO)C(=O)c2cc(C#CC3CCCCC3)cnc2O[C@H]1CN(C)C(=O)Cc1ccccn1`: 4.3% (inactive); `C/C(Cc1ccccc1)=N\NC(=O)CNC(=O)c1cccc(Br)c1`: 7.75% (inactive).
Next, `CC(C)NC(=O)N1[C@H](C(=O)N2CCc3ccccc3C2)[C@@H](CO)[C@@H]2Cn3c(cccc3=O)[C@@H]21`: 0.844% (inactive).
For `CN(C)C(=O)c1cccc(-c2ccc([C@H]3[C@@H](CO)N4C(=O)CN(C(=O)C5CC5)C[C@@H]34)cc2)c1` the value was 0.435% (inactive); for `N#Cc1c(N2CCCCC2)nc(N)c2c(N)nc(SCC(=O)O)cc12`, 46.5% (active); for `O=C(Cc1ccccn1)N[C@H]1CC[C@H](CCn2cc(-c3ccc(F)cc3)nn2)O[C@H]1CO`, -3.36% (inactive).
`CO[C@@H](CN(C)S(=O)(=O)c1ccccc1)[C@H](C)CN(Cc1ccccc1Cl)[C@H](C)CO`: the inhibition was -0.894% (inactive).
As to `O=C(Nc1cccc(F)c1)N1CC(=O)N2[C@H](C1)[C@H](c1ccc(-c3ccccc3F)cc1)[C@@H]2CO`, the inhibition is 0.092% (inactive).
`O=C(OCC(=O)N1CCN(C(=O)c2ccco2)CC1)c1cccc(O)c1`: the inhibition is -0.23% (inactive).
For `COc1ccc(C(=O)Nc2ccc3c(c2)C(=O)N(C)C[C@@H](OC)[C@H](C)CN(C(C)=O)[C@@H](C)CO3)cc1` the value was 2.42% (inactive); for `COc1cccc(S(=O)(=O)N2[C@@H]3CNC[C@H]2C3c2ccc(-c3ccccc3OC)cc2)c1` (some centres not stated), -1.91% (inactive) and -0.285% (inactive).
For the compound `CN1C(=O)c2cc(NS(=O)(=O)CC(F)(F)F)ccc2OC[C@H]2O[C@@H](CC(=O)NCc3ccc(Cl)c(Cl)c3)CC[C@@H]21`, the inhibition was -2.14% (inactive).
Regarding `O=C(NC1Cc2ccccc2C1)[C@H]1[C@H](CO)[C@H]2Cn3c(ccc(C4=CCCCC4)c3=O)[C@H]2N1CC1CC1`, the inhibition is -5.27% (inactive).
Next, `Cc1nnc(Sc2nc3c(c(=O)[nH]c(=O)n3C)n2Cc2ccccc2)s1`: -0.766% (inactive); `COC(=O)C[C@H]1C[C@H]2c3cc(NC(=O)Nc4ccccc4F)ccc3O[C@H]2[C@H](CO)O1`: -1.68% (inactive).
Next, `Cc1ccc(S(=O)(=O)CCC(=O)OCC(=O)NCCc2ccc(S(N)(=O)=O)cc2)cc1`: -0.437% (inactive); `CC(=O)N(C1=C(Cl)C(=O)c2ccccc2C1=O)c1ccc(C(=O)O)cc1`: 84.4% (active); `CC(C)NC(=O)N(C)C[C@@H]1Oc2ccc(N(C)C)cc2CC(=O)N([C@H](C)CO)C[C@@H]1C`: 2.87% (inactive).
For `O=C(Nc1cccc([N+](=O)[O-])c1)Nn1cnnc1` the value was -4.32% (inactive); for `CCCNC(=O)Nc1ccc2c(c1)C(=O)N(C)C[C@H](OC)[C@H](C)CN[C@@H](C)CO2`, -2.85% (inactive); for `O=C(NCC[C@@H]1CC[C@@H](NS(=O)(=O)c2ccc(Cl)cc2)[C@@H](CO)O1)c1ccccc1F`, -2.75% (inactive).
On to `COCCNC(=O)CSc1nc(N)c(NC(=O)c2ccco2)c(=O)[nH]1`, for which the inhibition is -7.96% (inactive).
For `CCC(=O)N1[C@H](C(=O)NC2CCC2)[C@@H](CO)[C@@H]2Cn3c(cccc3=O)[C@@H]21` the value was -1.13% (inactive); for `COc1ccccc1S(=O)(=O)N1C[C@@H]2N[C@H](C1)C2c1ccc(-c2cccc(C)c2)cc1` (some centres not stated), 4.06% (inactive) and 6.11% (inactive); for `CC(C)C#Cc1cnc2c(c1)C(=O)N([C@H](C)CO)C[C@H](C)[C@@H](CN(C)C(=O)Nc1cc(F)ccc1F)O2`, 1.03% (inactive).
Consider `O=C(O)C[C@@H]1C[C@@H]2c3cc(NC(=O)NC4CCCC4)ccc3O[C@@H]2[C@H](CO)O1`, for which the inhibition is 0.604% (inactive).
Next, `O=C(C[C@@H]1CC[C@H](NC(=O)NC2CCCCC2)[C@H](CO)O1)NCc1ccc(F)cc1`: 0.011% (inactive); `CO[C@H]1CN(C)C(=O)c2ccc(NC(=O)CC(F)(F)F)cc2OC[C@H](C)N(C(=O)C2CC2)C[C@H]1C`: 1.15% (inactive).
For `Cc1c(C)c2c(OCC(=O)N[C@@H](C(=O)O)c3ccccc3)cc3c(c2oc1=O)CCC(C)(C)O3` the value was 31.7% (active); for `COc1ccc(CNC(=O)C[C@H]2C[C@@H]3c4cc(NC(=O)NC5CCCC5)ccc4O[C@@H]3[C@H](CO)O2)cc1`, 2.29% (inactive); for `Cc1ccccc1NC(=O)Cc1nc(COC(=O)CNC(=O)c2ccc(Cl)cc2Cl)cs1`, -1.49% (inactive).
`CCCC#Cc1ccc([C@H]2[C@H]3CN(C(=O)c4cccnc4)CC(=O)N3[C@H]2CO)cc1`: the inhibition is -1.39% (inactive).
For the compound `O=C(O)CSc1ccc(S(=O)(=O)N2CCCC2)cn1`, the inhibition was 0.672% (inactive).
As for `COc1ccc2sc(-c3ccc(N(C)C)cc3)c(C#CCO)c2c1`, the inhibition was 0.776% (inactive).
For `Cc1noc(C)c1NC(=O)N(C)C[C@@H]1OCCCC[C@H](C)Oc2ccc(NS(=O)(=O)c3c(C)noc3C)cc2C(=O)N([C@@H](C)CO)C[C@@H]1C`, the inhibition is -2.92% (inactive).
On to `O=C(CN1C(=O)NC2(CCCCCC2)C1=O)NCc1cccs1`, for which the inhibition is -3.05% (inactive).
Next, `CO[C@@H]1CN(C)C(=O)c2cc(NC(=O)C3CCOCC3)ccc2OC[C@@H](C)NC[C@@H]1C`: 1.93% (inactive); `CN(C)C(=O)C[C@@H]1C[C@H]2c3cc(NC(=O)Nc4ccccc4F)ccc3O[C@H]2[C@@H](CO)O1`: -1.15% (inactive); `CO[C@H]1CN(C)C(=O)c2ccc(NC(=O)c3ccc4c(c3)OCO4)cc2OC[C@@H](C)NC[C@@H]1C`: 0.503% (inactive).
Next, `COc1ccccc1CN1[C@H](CO)[C@@H](c2ccccc2)C12CN(C(=O)c1cnccn1)C2`: 0.797% (inactive).
Next, `O=C(C[C@H]1CC[C@H]2NC[C@@H](O)COC[C@@H]2O1)NCCN1CCCC1`: 1.06% (inactive); `C[C@H](CO)N1C[C@H](C)[C@H](CN(C)C(=O)Nc2ccc(C(F)(F)F)cc2)Oc2ccc(NS(=O)(=O)c3cn(C)cn3)cc2CC1=O`: 2.19% (inactive).
In the case of `Nc1nc(NCC(=O)O)nc(N2CCCCCC2)c1[N+](=O)[O-]`, the inhibition was 4.98% (inactive).
`C[C@@H]1CCCCO[C@H](CN(C)Cc2ccc(C(F)(F)F)cc2)[C@@H](C)CN([C@@H](C)CO)C(=O)c2cc(NC(=O)c3ccncc3)ccc2O1`: the inhibition was -3.82% (inactive).
For `COc1cccc2c1C(=O)c1c(O)c3c(c(O)c1C2=O)CC(O)(C(C)=NNC(=O)c1ccc(Cl)c(Cl)c1)CC3OC1CC(N)C(O)C(C)O1` (configuration not stated) the value was 42% (active); for `COc1ccc(NC(=O)N(C)C[C@@H]2OCCCC[C@@H](C)Oc3ccc(NS(C)(=O)=O)cc3C(=O)N([C@@H](C)CO)C[C@H]2C)cc1`, 4.38% (inactive).
For `COc1ccccc1S(=O)(=O)N[C@@H]1CC[C@H](CC(=O)N2CCOCC2)O[C@@H]1CO` the value was -0.783% (inactive).
As to `Cc1ccc(CCCOC(=O)C[N+]2(C)CCCC2)cc1`, the inhibition was 106% (active).
For `CS(=O)(=O)Nc1ccc2c(c1)[C@H]1C[C@H](CC(=O)NC3CCCC3)O[C@@H](CO)[C@H]1O2`, the inhibition was -1.31% (inactive).
Next, `C#Cc1ccc([C@H]2C=C(C(=O)O)O[C@@H](OCC)[C@@H]2CCCO)cc1`: -6.5% (inactive).
With `COc1ccc(CCNC(=O)COC(=O)c2cnc(Cl)c(Cl)c2)cc1`, the inhibition was -0.478% (inactive).
Next, `CCCC#Cc1ccc([C@@H]2[C@@H](CO)N3C(=O)CN(C(=O)Nc4cccc(F)c4)C[C@H]23)cc1`: -1.93% (inactive); `CNC[C@H]1Oc2cc(-c3ccc(OC)cc3)ccc2S(=O)(=O)N([C@H](C)CO)C[C@@H]1C`: -1.76% (inactive).
Next, `CO[C@@H]1CN(C)C(=O)c2cc(NC(=O)C3CCOCC3)ccc2OC[C@H](C)N(Cc2cccnc2)C[C@H]1C`: 0.791% (inactive); `O=C(NC1=CC(=O)c2ccccc2C1=O)c1ccccc1`: 2.97% (inactive).
For `CCCNC(=O)Nc1ccc2c(c1)OC[C@H](C)N(CCC(F)(F)F)C[C@H](C)[C@@H](OC)CN(C)C2=O` the value was 1.36% (inactive); for `CN1c2ccc(Br)cc2[C@@H]2[C@@H](CCN2S(=O)(=O)c2ccc(F)cc2)[C@@H]1CO`, -0.368% (inactive); for `C/C=C/c1ccc([C@H]2[C@H](CO)N(C(=O)CN(C)C)C23CN(C(=O)C2CC2)C3)cc1`, -1.65% (inactive).
On to `Cc1cc(=O)oc2c3c(cc(OCC(=O)N[C@H](C(=O)O)c4ccccc4)c12)OC(C)(C)CC3`, for which the inhibition is 15.5% (inactive).
`CN1C(=O)c2cc(NC(=O)C3CC3)ccc2OC[C@H]2O[C@H](CC(=O)O)CC[C@H]21`: the inhibition was -5.19% (inactive).
Consider `CC(=O)NC[C@H]1[C@@H](c2ccc(C#CC(C)C)cc2)[C@@H](CO)N1Cc1ccccn1`, for which the inhibition was 3.95% (inactive).
For `Cc1noc(C)c1NC(=O)N(C)C[C@@H]1OCCCC[C@H](C)Oc2ccc(NC(=O)C3CCCCC3)cc2C(=O)N([C@H](C)CO)C[C@@H]1C` the value was 1.95% (inactive); for `O=C1C(Cl)=C(Oc2ccccc2)C(=O)c2ccccc21`, 4.33% (inactive); for `COC(=O)C[C@@H]1CC[C@H]2[C@H](COc3ccc(NC(=O)c4ccccc4F)cc3C(=O)N2C)O1`, 0.852% (inactive).

One may read the inhibition as the relative decrease from the control value, in per cent.
